Screens deposited in PubChem by National Center for Advancing Translational Sciences (NCATS).
TDP1 cell noCPT: qHTS for Inhibitors of human tyrosyl-DNA phosphodiesterase 1 (TDP1): qHTS in cells in absence of CPT. Potency, µM (series often up to 46.2 µM), for inactives: top-dose activity change, negative = growth inhibition, actives largely listed as inhibitors. 420,000 tested, 15% active. DT40 Tdp1-/- hTDP1 cells, no CPT, ATP luminescence, 48 h. AID 686978, 2013; note: nearly all actives have a fitted effect of over 55% in size
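DT40 Tdp1-/-;hTDP1 cells, no CPT (DMSO vehicle only), 400 cells/well; compounds pin-transferred; ≥48 hr, 37 °C; CellTiter-Glo 30 min RT dark, luminescence read.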
TDP1 block: inhibitors of human tyrosyl-DNA phosphodiesterase TDP1; recombinant TDP1, AlphaScreen DNA substrate cleavage; AID 485290; Q9NUW8; Potency, µM (doses to about 130 µM), without a hit: at the top dose activity change, negative = inhibition, actives largely listed as inhibitors; 350,000 tested, 0.28% active; note: nearly all actives have a fitted effect of over 40% in size
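Signal: AlphaScreen proximity between streptavidin donor and anti-FITC acceptor beads on intact substrate. Reaction: Tdp1 1 nM, substrate 15 nM final, 5 min RT after 15 min compound preincubation.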
DT40 TDP1 CPT: growth inhibition of DT40 Tdp1-/-;hTDP1 cells with camptothecin (screen for TDP1 inhibitors); 420,000 tested, 12% active; Potency, µM (titrated, usually from 46.2 µM), for inactives: at the highest dose activity change, negative = growth inhibition, most hits filed as inhibitors; chicken DT40 Tdp1-/-;hTDP1 cells + 20 nM CPT, ATP luminescence, 48 h; note: nearly all actives have a fitted effect of over 55% in size
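Chicken DT40 Tdp1-/- cells stably complemented with human TDP1 were seeded at 400 cells/well in medium containing 20 nM camptothecin, exposed to pin-transferred compounds, and grown at 37 °C for at least 48 hr. Viability was read as ATP luminescence.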
Gal4-VP16 FLuc: inhibits Gal4-VP16 luciferase reporter, ROR gamma counter-screen | Potency, µM (doses to about 53.6 µM), without a hit: top-dose activity, negative = inhibition, actives largely listed as inhibitors | Drosophila S2 Gal4-VP16 UAS-luciferase, luminescence, 20 h | 310,000 tested, 3.5% active;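 note: Gal4-VP16 expression switched on by copper sulfate through the metallothionein promoter; nearly all actives have a fitted effect of over 50% in size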
RORgamma inh: blocks mouse ROR gamma transcriptional activity. P51450. Drosophila S2 Gal4-RORgamma UAS-luciferase reporter, 20 h. Potency, µM (highest dose often 53.6 µM), for inactives: at the highest dose activity change, negative = inhibition, hits mostly inhibitors. 310,000 tested, 5.4% active. AID 2551; note: nearly all actives have a fitted effect of over 60% in size
Target sequence (P51450 whole entry, looked up, the tested form may be a part): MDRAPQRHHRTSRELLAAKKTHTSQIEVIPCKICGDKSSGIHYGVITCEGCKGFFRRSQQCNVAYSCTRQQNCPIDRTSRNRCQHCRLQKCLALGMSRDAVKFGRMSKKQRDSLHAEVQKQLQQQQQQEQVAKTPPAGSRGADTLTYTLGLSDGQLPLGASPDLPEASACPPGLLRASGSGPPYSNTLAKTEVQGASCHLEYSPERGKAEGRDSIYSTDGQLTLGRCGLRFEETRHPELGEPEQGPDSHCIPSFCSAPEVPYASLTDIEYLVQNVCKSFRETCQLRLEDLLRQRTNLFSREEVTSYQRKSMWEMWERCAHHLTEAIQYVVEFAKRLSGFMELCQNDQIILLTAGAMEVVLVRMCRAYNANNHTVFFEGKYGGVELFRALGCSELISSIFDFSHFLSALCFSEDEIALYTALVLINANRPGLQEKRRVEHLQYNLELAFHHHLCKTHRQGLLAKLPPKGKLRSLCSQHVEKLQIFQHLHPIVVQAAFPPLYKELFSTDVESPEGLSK
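Drosophila Schneider cells stably carrying a metallothionein-driven Gal4 DBD–ROR gamma fusion and a UAS-Photinus luciferase reporter were exposed to compound for 1 hr, then induced with copper sulfate (700 uM final) for 20 hr at ambient temperature before luminescence reading.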
Starred values were filed as active, the others as inactive; ? = inconclusive; / = no result given; [ ] = remark or other dose. Compounds with a hit are over-represented: about 19% of the library has one in this group of screens. Calls come from the whole dose curve; as a rule, active = well fitted curve in the direction sought with a large enough effect; inconclusive = small, poorly fitted or top-dose-only effect, or another doubt; inactive = no such curve, though single readings can be large; an effect the other way counts as inactive or inconclusive. % is set by controls: 0 for no effect and ±100 for the full control effect; potency is the fitted concentration of half-maximal effect.

SMILES | TDP1 cell noCPT | TDP1 block | DT40 TDP1 CPT | Gal4-VP16 FLuc | RORgamma inh
S=c1nc(-c2ccccc2)n(CCCN2CCOCC2)c2c1CCCC2 | 0% | -2% | -19% | -6% | ?
COC(=O)[C@@]1(C)C=C[C@@H](Cc2ccccc2)N1C(=O)c1ccccc1 | / | 6% | / | -2% | 41%
O=C(C1CCN(Cc2ccc(OCc3ccccc3)cc2)CC1)N1CCCC1 | -25% | -3%[56.1 µM] | -52% | -1% | -36%
CCCn1c(-c2ccc(F)cc2)nc2c(NCCCN3CCCCC3C)nc(C)nc21 (stereo unspecified) | / | -3% | / | -12% | -28%
COc1cc(CNCCSc2nnnn2C)cc(Cl)c1OCc1ccccc1 | ? | 3% | ? | / | /
O=C(COc1ccc(Cl)cc1)Nc1nnc(C2=COCCO2)o1 | -12% | 0% | 2% | -16% | 13µM*
COc1cccc(N2[C@@H](CC(C)=O)c3ccc(/C=C/C(C)=O)cc3S2(=O)=O)c1 | 5.2µM* | / | 5.2µM* | / | /
CCN(CC)Cc1cc(Oc2ccc(O)c(CN(CC)CC)c2)ccc1O | 23µM* | / | 21µM* | / | /
C=CCNC(=S)N/N=C/c1ccc(C)c([N+](=O)[O-])c1 | 6.5µM* | 5% | 15µM* | 4.5µM* | 1.1µM*
Cc1cccc(Oc2ccc3c(c2)Oc2ccccc2NC3=O)c1 | ? | / | 16µM* | / | /
O=C(COc1ccccc1)OC(C(=O)c1ccccc1)c1ccccc1 (stereo unspecified) | -16% | -3% | 3% | -8% | 11µM*
COc1ccc(OC)c(-c2cc(C(=O)Nc3c(C)nn(Cc4ccc(Cl)cc4)c3C)no2)c1 | 21µM* | 2% | ? | -27% | ?
Cc1ccc(-c2nc3ccccc3[nH]2)cc1NC(=S)NC(=O)c1ccccc1Br | 15µM* | 4% | ? | -21% | -17%
O=C(O)CCc1ccc(-c2ccccc2)n1-c1ccc(C(=O)O)cc1 | -7% | -1% | 14% | 1% | -3%
Cc1ccccc1Oc1ccc2c(c1)[C@@H]1C[C@H](N(C)C(=O)Nc3cc(Cl)cc(Cl)c3)[C@H]([C@H](C)O)C(=O)N1CC2 | 18µM* | / | ? | / | /
CC1CCN(C(=O)CSc2n[nH]c(-c3ccc(F)cc3)n2)CC1 | ? | 3% | ? | / | /
CCOC(=O)N1CCN(c2c(NCCCOC(C)C)c(=O)c2=O)CC1 | -6% | -2% | -46% | 3% | -30%
COc1ccc(OC)c(S(=O)(=O)NCc2cccn2Cc2cccc(C)c2)c1 | ? | 6% | ? | / | /
CCOC(=O)c1cccc(NC(=O)c2cc(C)nc3c2c(C)nn3-c2ccc(C)cc2)c1 | 21µM* | 0% | ? | / | /
N#C/C(=C\c1ccc(-c2ccc(C(=O)O)cc2)o1)C(=O)Nc1ccc(F)cc1 | 12µM* | / | ? | -5% | -4%
CCCc1cc(=O)oc2cc(OCc3ccc(C(=O)O)o3)ccc12 | -1% | / | 2% | 0% | 9%
CCCCS(=O)(=O)c1nc(-c2ccc(Br)cc2)cc(-c2ccccc2)c1C#N | 2.6µM* | -1%[12.3 µM] | 3.7µM* | / | /
O=C(OCC(=O)N1CCCc2ccccc21)c1ccc(Cl)nc1 | 0% | 5% | -7% | -7% | 2%
N=c1ccn(Cc2ccc(Cl)cc2)cc1 | 3.7µM* | -1% | 5.2µM* | -15% | -35%
COc1ccc(C(O)c2ncc(-c3ccccc3)[nH]2)cc1F (stereo unspecified) | -9% | / | -25% | / | /
SMILES | TDP1 cell noCPT | TDP1 block | DT40 TDP1 CPT | Gal4-VP16 FLuc | RORgamma inh
COc1ccccc1N1CCN(S(=O)(=O)c2cc(C(F)(F)F)cc(C(F)(F)F)c2)CC1 | ? | 3% | -21% | 6% | 0%
Cc1ccc(C(=O)NCCCNCCCN(C)C)cn1 | -5% | -1% | -2% | 6% | -1%
CCOC(=O)c1cc2c(ccn2C)n1CC(=O)Nc1ccc(F)cc1 | -21% | 3% | 23µM* | 8% | 9%
CC(/C=N/NC(=S)Nc1cccc(S(=O)(=O)N(C)C)c1)c1ccccc1 (stereo unspecified) | ? | 6% | ? | -15% | -30%
COc1cc2nc(N3CCN(C)CC3)nc(NC3CCN(C)CC3)c2cc1OC | 11µM* | / | 8.9µM* | / | /
CCOCCN1CCN(c2c(C)c(C)nc3cc(-c4cc(OC)cc(OC)c4)nn23)CC1 | 26µM* | 4% | ? | 14% | 1%
Cc1nc(Sc2nnnn2C2CC2)c2c(-c3ccccc3)csc2n1 | 11µM* | / | ? | / | /
Cc1ccc(C(C)NC(=S)NC2CCCCC2)c(C)c1 (stereo unspecified) | ? | 2% | ? | 3.5µM* | 3.2µM*
C/C(=N\NC(=O)c1cc2ccccc2cc1O)c1cc2ccccc2o1 | 15µM* | 8% | ? | ? | 10µM*
COc1ccc(C2CC(=O)Oc3cc4c(cc32)OCO4)cc1 (stereo unspecified) | -10% | -8%[56.1 µM] | 3% | -4% | -9%
C=CS(=O)(=O)c1sc(Cl)c(N2CCOCC2)c1[N+](=O)[O-] | 2.9µM* | 3% | 1.6µM* | 7.1µM* | 10µM*
COc1ccc(CNC(=O)C(C)n2c(=O)cc(C)c3c(C)nn(-c4ccccc4)c32)cc1 (stereo unspecified) | -19% | 8% | -26% | / | /
CCCCN1C(=O)C(CC(=O)NC(c2ccccc2)c2ccccc2)CC(C(=O)N(C(C)C)C(C)C)=C1C (stereo unspecified) | 21µM* | / | 23µM* | / | /
COc1ccc2cc3cc(C(=O)N4CC(C)CC(C)C4)oc3nc2c1 (stereo unspecified) | -17% | -1% | -8% | 2% | ?
CCCCCCCCN1C(=O)[C@H](CC(=O)NCc2cccs2)C[C@@]2(C(=O)OCC)CCCC=C12 | 16µM* | / | ? | / | /
Cc1cccc(C)c1NC(=O)CSc1nc(C)c(CC(=O)c2ccc(Br)cc2)c(C)c1C#N | ? | 0% | 21µM* | -2% | 15%
Clc1cccc(Cl)c1CO/N=C/c1cccs1 | ? | -11% | -16% | 4% | -4%
OCCNc1ncnc2c1cnn2Cc1ccccc1 | 7% | / | -9% | 5% | 3%
CCC(=O)c1ccc(OCC(=O)OCC(=O)N(C)CC(=O)Nc2ccc(F)cc2)cc1 | 2% | / | -18% | / | /
